# Screening data (PubChem)
# FBW7 act: human FBW7 E3 ligase activation, primary screen | Q969H0 | AlphaScreen FBW7–phospho-cyclin E peptide binding, activator screen | normalized activity (activation), % at 26.1 µM | hit rate 0.13% among 650,000 | AID 1259310; in the data active = normalized activity above about 1.9%;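 note: purified mutant Fbw7 with reduced substrate affinity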
# Target sequence (Q969H0 whole entry, looked up): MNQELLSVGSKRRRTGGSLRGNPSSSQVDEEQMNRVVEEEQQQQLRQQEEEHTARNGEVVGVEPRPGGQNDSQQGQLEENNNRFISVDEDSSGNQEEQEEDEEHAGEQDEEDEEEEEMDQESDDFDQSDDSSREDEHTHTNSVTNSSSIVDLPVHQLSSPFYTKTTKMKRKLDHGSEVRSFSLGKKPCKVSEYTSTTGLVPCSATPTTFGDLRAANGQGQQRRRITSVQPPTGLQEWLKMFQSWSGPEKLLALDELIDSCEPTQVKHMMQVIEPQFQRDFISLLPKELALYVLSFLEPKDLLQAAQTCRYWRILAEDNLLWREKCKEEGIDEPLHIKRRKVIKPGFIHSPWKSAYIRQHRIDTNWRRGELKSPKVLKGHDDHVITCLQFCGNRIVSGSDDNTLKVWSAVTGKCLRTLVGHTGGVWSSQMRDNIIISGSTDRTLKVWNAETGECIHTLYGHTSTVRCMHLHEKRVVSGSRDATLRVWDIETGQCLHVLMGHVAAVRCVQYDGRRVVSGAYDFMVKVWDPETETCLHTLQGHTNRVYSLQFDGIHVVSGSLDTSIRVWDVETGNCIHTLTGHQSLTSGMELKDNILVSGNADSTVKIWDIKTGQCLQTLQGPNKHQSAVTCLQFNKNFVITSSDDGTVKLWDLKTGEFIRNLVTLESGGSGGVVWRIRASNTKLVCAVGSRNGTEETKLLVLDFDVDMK
# TEAD-YAP block: TEAD-YAP interaction inhibition | HEK-TIYL cells, TEAD-Gal4/YAP UAS-luciferase luminescence | inhibition, % at 9.12 µM | hit rate 1.4% among 640,000 | AID 1259422; in the data active = inhibition above about 32%;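 note: 0% = median of test compound wells and 100% = reference inhibitor wells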
# GPR151 activ: activators of human GPR151 | Q8TDV0 | PathHunter beta-arrestin GPR151 cells, luminescence | activation, % at 11.2 µM | hit rate 1% among 650,000; in the data active = activation above about 4.9%;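 note: 0% = median of compound wells and 100% = cells with positive control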
# MITF primary: human MITF inhibition, primary screen; O75030; AlphaScreen MITF homodimerization, bead proximity signal; inhibition, % at 2.6 µM; hit rate 0.91% among 650,000; AID 1259374; in the data active = inhibition above about 50%;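 note: 0% = vehicle wells with protein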
# * marks the source's active call; other numbers are inactive results. This is a sample that favours compounds with a hit; in the whole collection about 3.4% have one here.
SMILES,FBW7 act,TEAD-YAP block,GPR151 activ,MITF primary
CN(C)c1ccc(CN2CCN(CCO)CC2)cc1,0,-5,1,77*
CN=c1scc(-c2ccccc2Br)n1/N=C/c1ccco1,0,2,-2,22
O=C(c1ncn[nH]1)N1CCN(c2ccc([N+](=O)[O-])c(NCc3ccc(Cl)cc3)c2)CC1,3.9*,7,-1,-333
O=S(=O)(/C=C/c1ccccc1)Nc1ccc(Br)cc1,0,-3,0,-6
C=C(C)CNNC(=S)NCC(=C)C,0,3,0,-1
Cc1cc(NC(=O)c2ccc3c(c2)OCO3)no1,0,-12,-5,1
Oc1c(C=Nc2ccccc2)sc2ccccc12,0,5,-1,-1
CCN1/C(=C/C(C)=C/c2sc3ccccc3[n+]2CCO)Sc2ccccc21,0,39*,-1,44
COc1cccc(C2Nc3ccccc3-c3nnc(SC)nc3O2)c1OCC(=O)O (configuration not stated),0,-16,1,0
CC(C)(C)c1ccc(C(=O)Nc2ncc(Cc3ccc(F)cc3)s2)cc1,0,7,2,-2
O=C(CN(C(=O)c1ccc(Cl)nc1)C1CCCCC1)NCc1ccccc1,0,2,-1,8
Cc1ccc(C(=O)COC(=O)CCC(=O)Nc2ccccc2Cl)cc1C,0,-11,0,-6
N#C/C(=C\c1ccc(N2CCOCC2)cc1)c1[nH]nc(N)c1C#N,0,39*,-2,18
COc1ccc(NC(=O)Nc2cc(C)ccn2)cc1,0,41*,-3,6
O=C(COc1ccc([N+](=O)[O-])cc1)Nc1cc(C(F)(F)F)ccc1N1CCOCC1,0,-12,1,-14
COc1cccc(/C=N\Nc2ncc(F)c(N3CCOCC3)n2)c1O,-1,41*,1,86*
COc1ccc(OC)c(NC(=O)CCNS(=O)(=O)c2ccc3[nH]c(=O)ccc3c2)c1,0,-1,-1,5
CN=c1scc(-c2ccccc2F)n1/N=C/c1ccc2c(c1)OCO2,0,94*,-10,14
CC(=O)Nc1cc(C(=O)NCCCN2CCCCC2)ccc1Sc1ccc(F)cc1,0,-14,0,-13
Cc1ncc(CO)c(/C=N/NC(=O)c2cc(O)c(O)c(O)c2)c1O,0,-7,1,99*
Cc1ccc(CNC(=O)c2ccc(C)cc2)cc1,1,-20,0,28
CC(C)(C)c1cc(CC(=O)O)c2c(c1)C(C)(C)CC2,1,48*,-2,7
Cc1cccc(C)c1N(C)S(=O)(=O)c1ccc2[nH]cc(C(=O)NCc3cccnc3)c(=O)c2c1,0,34*,3,0
COc1ccc(/C=C2/SC(=Nc3ccc(F)cc3)NC2=O)c(OC)c1,0,42*,4,7
CC(=O)c1ccc(NC(=O)CN2CCN(C)CC2)cc1,0,-34,1,9
SMILES,FBW7 act,TEAD-YAP block,GPR151 activ,MITF primary
Cc1cccc(N=C(NN)c2ccc3ccccc3n2)c1,0,66*,-2,10
CC(=O)NC(CC(C)C)C(=O)NC(Cc1ccccc1)C(N)=O (configuration not stated),2.5*,-2,0,6
Nc1nnc(CC(=O)N/N=C\c2ccc(O)c(O)c2)s1,0,4,1,52*
CC1=C(C(=O)OCCOc2ccccc2)C(c2ccccc2[N+](=O)[O-])C2=C(CCCC2=O)N1 (configuration not stated),0,35*,-1,1
COC(=O)c1ccc(Nc2cc(C)nc3ccc(OC)cc23)cc1,0,36*,-2,20
c1ccc2c(-c3cnn4c(N5CCOCC5)ccnc34)cccc2c1,0,-41,-1,-6
CCOC(=O)c1c(NC(=O)/C(C#N)=C/c2cccnc2)sc2c1CCCC2,0,4,3,-5
CCN=c1scc(-c2ccccc2F)n1/N=C/c1ccc2c(c1)OCCO2,0,51*,-8,14
Nn1c(CSc2nc3ccccc3o2)nnc1CSc1nc2ccccc2o1,0,4,-1,0
CCOC(=O)C(=Cc1cc(OC)c(OC)cc1Br)C(=O)OCC,0,42*,2,2
Cc1cccc(/C=N/NC(=O)c2ccoc2C)c1,0,-4,-8,8
COC(=O)CSC1=C(C#N)C(c2ccc(Cl)cc2)CC(=O)N1 (configuration not stated),0,-9,-1,5
COc1cc(C(=S)N2CCN(C)CC2)ccc1OCC(N)=O,0,0,-1,-3
Cc1cccc(NC(=O)CC(C)(C)C)c1C,0,-4,0,2
COc1ccc(OC)c(Cn2c(O)c(/C=C3\C=CC=N3)c(=O)[nH]c2=O)c1,0,40*,2,6
Cc1cc(C(=O)CSc2nnc3ccccn23)c(C)n1Cc1ccccc1,0,64*,-3,1
CN(C)S(=O)(=O)c1ccc(C(=O)NC(=S)Nc2ccc(-c3nc4ccccc4[nH]3)cc2)cc1,3.9*,-28,-2,-17
O=C(CN1C(=O)/C(=c2/sc3nc4ccccc4n3c2=O)c2ccccc21)Nc1ccc(F)cc1,0,5,2,4
O=C(CN1C(=O)C2C3C=CC(C4CC34)C2C1=O)N1CCC(c2ccncc2)CC1 (configuration not stated),1,50*,2,10
COc1ccccc1C(=O)NCC(=O)N/N=C(\C)c1ccc(Br)cc1,0,18,1,12
C[C@@H]1CN(c2nncc(-c3cccc(C(F)(F)F)c3)n2)C[C@H](C)O1,0,0,-1,13
COc1cc(/C=C2/C(=N)N3OC(C)=CC3=NC2=O)ccc1OCCOc1cccc(C)c1,0,-1,-1,5
Cc1nc(C)c(-c2csc(Nc3cccc(O)c3)n2)s1,0,35*,-1,10
Oc1ccc(CCNc2nc(Nc3ccc(-n4ccnc4)cc3)nc3c2ncn3-c2ccsc2)cc1,0,62*,0,6
Cc1ccn2cc(-c3ccc(F)cc3)nc2c1,0,73*,-11,13
SMILES,FBW7 act,TEAD-YAP block,GPR151 activ,MITF primary
O=C(Nc1ccc(O)cc1C(=O)O)c1cccc([N+](=O)[O-])c1,-1,0,-6,53*
CCC(=O)NC(c1ccc([N+](=O)[O-])cc1)c1ccc2cccnc2c1O (configuration not stated),0,85*,0,-19
CN1C(=O)CC(CC(=O)N2CCCN(Cc3cccs3)CC2)(c2ccccc2F)C1=O (configuration not stated),0,8,0,-5
O=C(Nc1ccc(I)cc1)Nc1ccc([N+](=O)[O-])cc1,0,3,1,19
CC(=O)Oc1ccc(NC(=O)CC2Sc3ccc(C(F)(F)F)cc3NC2=O)cc1 (configuration not stated),0,2,-1,2
NS(=O)(=O)c1ccc(CNc2ccc3ncc(-c4cccc5cccnc45)n3n2)cc1,0,2,0,-1
O=C(Cc1c(F)cccc1Cl)N1CCC(c2ccncc2)CC1,0,42*,0,15
